ClpP mod = qHTS Assay for Activators of ClpP | ATP-dependent Clp protease proteolytic subunit (Bacillus subtilis (strain 168)), P80244 | purified B. subtilis ClpP, FRET peptide cleavage, 20 min | Potency, µM (highest dose often 57.5 µM) | 340,000 compounds, 1.9% hits; active = well fitted falling curve with a large enough effect; inconclusive = small, poorly fitted or top-dose-only effect; inactive = no such curve, though single readings can be large or run the other way; note: the source files actives as falling curves though it sought activators and does not explain the sign; nearly all actives have a fitted effect of over 65% in size
Target sequence (P80244 whole entry, looked up): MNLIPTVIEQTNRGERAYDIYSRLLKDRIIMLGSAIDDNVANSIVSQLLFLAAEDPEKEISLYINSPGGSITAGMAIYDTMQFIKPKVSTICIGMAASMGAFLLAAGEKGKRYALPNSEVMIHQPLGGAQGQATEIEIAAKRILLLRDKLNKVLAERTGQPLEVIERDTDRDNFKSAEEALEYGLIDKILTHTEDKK
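ClpP 10 microg/mL final, pH 8 Tris/KCl buffer with BSA, glycerol, Tween-20; compound pinned in; FRET-FV substrate; RT 20 min; Ex320/Em430; ΔFRET vs ADEP 5.8 microM, DMSO, no enzyme.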
RXFP1 antagonist = RXFP1 (human) relaxin receptor antagonism | Q9HBX9 | HEK293-RXFP1, relaxin-stimulated cAMP HTRF, 30 min; hits give low values | activity change, negative = inhibition, % at 57.5 µM | 350,000 compounds, 0.59% hits | AID 1259400;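 active = activity change of -60% or lower, but not beyond a set lower limit; inconclusive = change between -60% and -40%, or beyond the set limit; inactive = change above -40%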
RXFP1 ag = RXFP1 (human) receptor agonism | Q9HBX9 | HEK293T-RXFP1 cAMP TR-FRET, 30 min; response scale: percent of porcine relaxin response, buffer zero | Potency, µM (series often up to 57.5 µM), actives largely listed as activators | 370,000 compounds, 0.3% hits | AID 2676; active = well fitted activation curve with a large enough effect; inconclusive = small, poorly fitted or top-dose-only effect; note: nearly all actives have a fitted effect of over 60% in size
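Agonist response is measured as cAMP accumulation in an RXFP1-transfected HEK293T line under PDE4 inhibition. Values are scaled between buffer-only and 29 nM porcine relaxin, and EC50s come from standard Hill equation fits.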
pAkt inh = blocks phosphorylation of Akt; Neuro2A IGF-stimulated pAkt S473 HTRF, 20 min; hits give low values; 360,000 compounds, 0.32% hits; activity change, % for hits at 50 µM; in the data active = activity change below about -80%; inconclusive = mostly about -51% to -80%
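Neuro2A cells (4,500/well, DMEM with 0.5% FBS) were treated with compound at a single 50 µM final concentration, stimulated with 6 nM IGF for 20 min at 37 °C, and lysed. Phospho-Akt Ser473 was read by HTRF as 665/615 ratio ×10^4.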
gsp antagonist = gsp mutant antagonism; Potency, µM (doses to about 76.9 µM), usual class: inhibitors; 340,000 compounds, 0.4% hits; AID 624288; gsp-mutant cells, cAMP HTRF, 30 min; calls by dose curve; cell line not stated here;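 note: intracellular cAMP measured with PDE inhibitor Ro 20-1724 present during compound exposure; nearly all actives have a fitted effect of over 65% in size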
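Measurement of cellular cAMP by homogeneous time-resolved fluorescence following a 30 min compound exposure at 37C. The PDE inhibitor […] was present throughout; the assay buffer was DPBS with 0.05% BSA and 0.005% Tween 20.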
gsp ag = agonists of gsp mutant (McCune-Albright syndrome) | Potency, µM (highest dose often 76.9 µM), usual class: activators | AID 624287 | gsp mutant cells, cAMP HTRF, 30 min | 340,000 compounds, 0.13% hits; active = well fitted activation curve with a large enough effect; inconclusive = small, poorly fitted or top-dose-only effect, or another doubt; inactive = no such curve, though single readings can be large or run the other way; cell line not stated here;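 note: phosphodiesterase inhibitor Ro 20-1724 added with compounds to block cAMP breakdown; nearly all actives have a fitted effect of over 60% in size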
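Cells in DMEM/10% FBS with G418 were pretreated with compounds in DMSO plus […] (300 uM stock) for 30 min at 37C. cAMP was measured by HTRF (cAMP-d2 plus anti-cAMP antibody-K) after 30 min at room temperature.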
Numbers stand for hits; - = inactive; ? = inconclusive; . = not tested or not shown; ! = a repeat was not active; [ ] = another dose, or the depositor's remark. The list is not random: actives were taken first. Their share in the collection is about 2.7%.

SMILES	ClpP mod	RXFP1 antagonist	RXFP1 ag	pAkt inh	gsp antagonist	gsp ag
Cc1cccc(NC(=O)C[n+]2cccc(C)c2)c1	-	-	-	-	-	-[15.4 µM]
CCc1cc2c(N3CCN(c4ccccc4)CC3)ncnc2s1	-	-	-	-	50µM	-
CC1CN(CCCCOc2cccc(Oc3ccccc3)c2)CC(C)O1 (configuration not stated)	-	-63.9	-	-	-	-[15.4 µM]
CCCCCNS(=O)(=O)c1ccc(N2CCCCS2(=O)=O)cc1	-	-	-	.	.	.
COc1cccc(OC)c1NC(=O)C1CCCN1C(=O)Nc1cccc(Cl)c1 (configuration not stated)	.	-63.0	-	-	-	-
O=C(Nc1ccccn1)c1ccc(Br)c(S(=O)(=O)N2CCCCC2)c1	13µM	.	-	-	-	-
C/C(N)=C(/C#N)C(=O)CN1C(=O)NC(Cc2c[nH]c3ccccc23)C1=O (configuration not stated)	-	-	-	-	-	-
CCCc1c(C)c2ccc(OCC(C)=O)cc2oc1=O	3.2µM	-	-	-	-[15.4 µM]	-
CCOc1ccc(S(=O)(=O)NCc2ccc(C)cc2)c2cccnc12	32µM	-	-	-	-	-
COc1ccc2[nH]c3c(=O)n(CCCC(=O)NC4CCCCC4C)c(=S)[nH]c3c2c1 (configuration not stated)	.	-66	-	-	-	-[15.4 µM]
COc1ccc(-c2cc(C(F)(F)F)nc(SCC(=O)Nc3cc(C)on3)n2)cc1OC	13µM	-	-	-	-	-
COc1ccc2[nH]c(=O)c(CN(C(=O)c3ccco3)C(C)C)cc2c1	.	-	-	-	-	-
N#CCCSc1ncnc2c1oc1ccccc12	-	-	14µM	-	-	-
CCn1cc(/C=C/C(=O)NCc2c(C)nn(C)c2C)cn1	-	-	-	-107%	-	-
COc1ccc(C2NC(=O)c3c(sc4c3CCN(C)C4)N2)cc1O (configuration not stated)	?	-	-	.	.	.
CC1CCN(c2oc(-c3ccc(COc4ccc(Cl)cc4)o3)nc2C#N)CC1	25µM	-	-	.	.	.
COc1ccc(Nc2nc3ccccc3nc2NS(=O)(=O)c2cccs2)c(OC)c1	-	-	-	-	-	-
COc1cccc(Nc2nn3c(=O)c4ccccc4nc3s2)c1	.	.	-	.	.	.
O=C(c1cccc(C(=O)N2CCN(Cc3ccccc3)CC2)c1)N1CCN(Cc2ccccc2)CC1	-	-	-	-	-	-
COc1cc(OC)cc(-c2nnc(SCC(=O)N3CCCc4ccccc43)o2)c1	-	-	-	-115.8%	-[15.4 µM]	-
Fc1ccc(-c2cc(C(F)(F)F)nc(NCc3cccs3)n2)cc1	32µM	-	-	-	?	-[15.4 µM]
COC(=O)c1cc(NS(=O)(=O)c2ccc(N3CCC(C)CC3)c([N+](=O)[O-])c2)cc(C(=O)OC)c1	-	-	-	-	-	-[15.4 µM]
Cn1c(=O)c2nc(Cl)c(-c3ccccc3)nc2n(C)c1=O	25µM	-	-	-	-	-
CCOC(=O)N1CCN(c2nc(-c3cccs3)nc3ccccc23)CC1	.	-	-	-	?	?
CC/C(=N/O)C(=O)c1ccc(Br)cc1	.	-88	-	-	-	-[15.4 µM]
SMILES	ClpP mod	RXFP1 antagonist	RXFP1 ag	pAkt inh	gsp antagonist	gsp ag
O=C(CCS(=O)(=O)c1ccc(Cl)cc1)NCCN1C(=O)S/C(=C\c2ccccc2F)C1=O	28µM	-	-	-	50µM	-
COc1ccc(S(=O)(=O)N2CCN(c3nc(-c4cccs4)nc4ccccc34)CC2)cc1	28µM!	.	.	.	.	.
Cc1cc(NC(=O)c2ccccc2Cl)no1	-	-	-	-104%	-	-
Cc1ccc(CNc2nc3ccccc3n2C)o1	-	-	-	-	-	-[15.4 µM]
Cc1ccc(C)c(N2CCN(c3nc4ccccc4c(=O)n3-c3ccccc3)CC2)c1	-	-	-	.	.	.
C=C(Cl)COc1ccc2c(CC)cc(=O)oc2c1	25µM	-	-	-	-	-
O=C1CC(c2ccco2)CC2=C1C(c1ccccc1)n1nc(C(F)(F)F)nc1N2 (configuration not stated)	25µM	-	-	-	-	-
CCOC(=O)c1[nH]c2ccc(C)cc2c1N	25µM	-	-	-	-	-
CN(C)c1ccc(C(C#N)c2ccccc2)nn1 (configuration not stated)	.	-69	-	-	-	-
COC[C@H]1CCCN1[C@H]1CS(=O)(=O)N[C@@H]1COCc1ccccc1	-	.	.	-	.	.
COC(=O)c1ccccc1NC(=O)Oc1ccc(F)cc1	25µM	-	-	.	-	-
c1ccc(Nc2nc(Nc3ccccc3)nc(N3CCNCC3)n2)cc1	.	-100.5	-	-	-	-
COCCCn1c(=O)c2sccc2n2c(CCCC(=O)Nc3ccc(F)c(F)c3)nnc12	-	.	-	.	.	.
O=C(NCc1ccc(F)cc1)c1ccc(NC(=O)C2CCCO2)cc1 (configuration not stated)	.	-	-	-	-	?
Cc1cccc(-c2nc3c4ccccc4nc(NCCc4ccccc4)n3n2)c1	-	-	-	.	.	.
CCc1ccccc1N(C)S(=O)(=O)c1ccc2[nH]cc(C(=O)NCCOC)c(=O)c2c1	28µM	-	-	.	.	.
Nc1ccccc1C(=O)NCc1ccc(F)cc1	-	.	-	-	-	-
FC(F)(F)c1cc(-c2ccco2)nc(NCc2ccccc2)n1	?	-	-	-	-	-
CC(C)c1ccc(S(=O)(=O)c2nnn3c2nc(NCCc2ccccc2)c2sccc23)cc1	25µM	-	-	.	.	.
Cc1cc(NC(=O)c2cc(Cl)ccc2Cl)no1	-	-	-	-	-	-
O=C1c2ccccc2C(=O)N1c1nc(-c2ccc(Cl)cc2)cs1	-	.	.	.	.	.
COc1ccc(C(=O)/C=C2\C(=O)Nc3ccc(Br)cc32)cc1	-	-75	.	-	-	-
COc1ccccc1CNC(=O)CCNS(=O)(=O)c1cc(Br)cnc1N	-	-	-	-	-	-
O=C(Nc1ccc(F)c(Cl)c1)Nc1csc2ccccc12	.	-	-	-	35µM	-[15.4 µM]
O=C(COc1ccccc1C(=O)OCC(=O)Nc1cccc2ccccc12)Nc1ccc(Br)cc1	-	.	.	.	.	.
N#C/C(N=Nc1ccccc1O)=N\Nc1ccccc1O	-	.	-	-	35.5µM	.
O=[N+]([O-])c1ccc(C=NNC(=S)NN=Cc2ccc([N+](=O)[O-])cc2)cc1	.	-62	.	-	-	-
